Measurements published in PubChem BioAssay (NCI).
Values joined by “and” are separate entries in the source; they are usually repeats but may differ in a detail not shown here. Identical values can stand only once. This is part of a sample that, as a whole, favours compounds with a hit. Of some 83,000 tested, about 20% had one in any assay.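 Cells were grown in 96-well plates and exposed to the test compound at a single concentration for 48 hours; results are reported as percent growth, with values below 10 considered active.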 Active and inactive are the calls of the source.

Key:
Assay in all cases: NCI-60 one-dose screen, 48 h (100 = growth as untreated, 0 = no growth, -100 = all killed)
Conditions in all cases: 10 µM unless noted
SK-MEL-2 melanoma = tested on: SK-MEL-2 melanoma
EKVX NSCLC = tested on: EKVX NSCLC
SN12C renal = tested on: SN12C renal
UO-31 renal = tested on: UO-31 renal
TK-10 renal = tested on: TK-10 renal
ACHN renal = tested on: ACHN renal
CAKI-1 renal = tested on: CAKI-1 renal
A498 renal = tested on: A498 renal
CCRF-CEM leukemia = tested on: CCRF-CEM leukemia
MOLT-4 leukemia = tested on: MOLT-4 leukemia
SR leukemia = tested on: SR leukemia
RPMI-8226 leukemia = tested on: RPMI-8226 leukemia
OVCAR-8 ovarian = tested on: OVCAR-8 ovarian
OVCAR-5 ovarian = tested on: OVCAR-5 ovarian
OVCAR-4 ovarian = tested on: OVCAR-4 ovarian
SK-OV-3 ovarian = tested on: SK-OV-3 ovarian
IGROV1 ovarian = tested on: IGROV1 ovarian
OVCAR-3 ovarian = tested on: OVCAR-3 ovarian
HS 578T breast = tested on: HS 578T breast
NCI/ADR-RES ovarian = tested on: NCI/ADR-RES ovarian

Measured: growth

CSc1nnc(-c2cc3c([nH]c4ccccc43)c(-c3cccc(O)c3)n2)n1-c1ccc(C)cc1
active: SK-MEL-2 melanoma -13.6% | SR leukemia 5.99% | OVCAR-3 ovarian 1.33%
inactive: EKVX NSCLC 70.4% | SN12C renal 62.7% | UO-31 renal 41.5% | TK-10 renal 35.5% | ACHN renal 32.3% | CAKI-1 renal 48.3% | A498 renal 30.6% | CCRF-CEM leukemia 12.2% | MOLT-4 leukemia 17.4% | RPMI-8226 leukemia 19.3% | OVCAR-8 ovarian 34.8% | OVCAR-5 ovarian 72.6% | OVCAR-4 ovarian 54.1% | SK-OV-3 ovarian 42% | IGROV1 ovarian 51% | HS 578T breast 37.3% | NCI/ADR-RES ovarian 43.1%

Nc1nc2c(s1)CCc1cn(S(=O)(=O)c3ccccc3)cc1-2
inactive: SK-MEL-2 melanoma 106% and 99.1% | EKVX NSCLC 95.8% | SN12C renal 86.6% and 93.5% | UO-31 renal 54.5% and 84.5% | TK-10 renal 108% and 115% | ACHN renal 95.9% and 101% | CAKI-1 renal 85.8% and 101% | A498 renal 80% and 73.5% | CCRF-CEM leukemia 79.9% and 79.3% | MOLT-4 leukemia 84.3% and 91.6% | SR leukemia 75.2% and 92.8% | RPMI-8226 leukemia 98.9% and 91.4% | OVCAR-8 ovarian 88.6% and 110% | OVCAR-5 ovarian 102% and 104% | OVCAR-4 ovarian 87.5% | SK-OV-3 ovarian 106% and 109% | IGROV1 ovarian 100% | OVCAR-3 ovarian 96% and 108% | HS 578T breast 86.4% and 107% | NCI/ADR-RES ovarian 91.9% and 103%

CC(=O)OC[C@]12CCC(C)(C)C=C1[C@H]1CC[C@@H]3[C@@]4(C)CCCNC(C)(C)[C@@H]4CC[C@@]3(C)[C@]1(C)CC2
inactive: SK-MEL-2 melanoma 90.7% | EKVX NSCLC 89.5% | SN12C renal 68.8% | UO-31 renal 91.5% | TK-10 renal 94.9% | ACHN renal 99.3% | CAKI-1 renal 88.9% | A498 renal 97.9% | CCRF-CEM leukemia 39.3% | MOLT-4 leukemia 38.8% | SR leukemia 13.7% | OVCAR-8 ovarian 71.9% | OVCAR-5 ovarian 96.7% | OVCAR-4 ovarian 41.8% | SK-OV-3 ovarian 90.5% | IGROV1 ovarian 43.6% | OVCAR-3 ovarian 30.7% | HS 578T breast 92.5% | NCI/ADR-RES ovarian 104%
active: RPMI-8226 leukemia -4.32%

CC[C@H](C)[C@H](NC(=O)[C@@H](N)CCC(N)=O)C(=O)N[C@@H](Cc1ccc(O)cc1)C(=O)N[C@@H](CCCCN)C(=O)N[C@@H](CCCCN)C(=O)N[C@@H](Cc1ccc(O)cc1)C(=O)N[C@@H](CCCNC(=N)N)C(=O)N[C@H](C(=O)N[C@@H](Cc1c[nH]c2ccccc12)C(=O)N[C@@H](Cc1ccc(O)cc1)C(=O)N[C@@H](CCCNC(=N)N)C(=O)N[C@@H](CCCCN)C(=O)N[C@@H](C)C(=O)N[C@@H](Cc1c[nH]c2ccccc12)C(=O)N[C@@H](CCCCN)C(=O)N[C@H](C(=O)N[C@@H](CC(C)C)C(=O)NCC(=O)N[C@@H](CCCCN)C(=O)N[C@H](C(N)=O)C(C)C)C(C)C)[C@@H](C)O
active: EKVX NSCLC -34.5% | TK-10 renal 8.22% | CAKI-1 renal 7.94% | CCRF-CEM leukemia 5.19% | IGROV1 ovarian -33.4% | OVCAR-3 ovarian -1.52% | HS 578T breast -13% | NCI/ADR-RES ovarian -2.5%
inactive: SK-MEL-2 melanoma 43.3% | SN12C renal 12.4% | UO-31 renal 76% | ACHN renal 65.6% | A498 renal 64.6% | MOLT-4 leukemia 52.9% | SR leukemia 37.8% | RPMI-8226 leukemia 17.9% | OVCAR-8 ovarian 13% | OVCAR-5 ovarian 56.6% | OVCAR-4 ovarian 73.5% | SK-OV-3 ovarian 42.8%

O=C(/C=C\c1ccc(Cl)c(Cl)c1)c1ccccc1
-27.3% (active) and 89.4% (inactive): RPMI-8226 leukemia
inactive: SK-MEL-2 melanoma 119% and 109% | EKVX NSCLC 89.3% | SN12C renal 96.1% and 104% | UO-31 renal 72.2% and 84.2% | TK-10 renal 80.6% and 103% | ACHN renal 95.2% and 105% | CAKI-1 renal 96.7% and 89.5% | A498 renal 74.1% and 77.3% | CCRF-CEM leukemia 45.5% and 91.1% | MOLT-4 leukemia 77.4% and 103% | SR leukemia 13.1% and 106% | OVCAR-8 ovarian 79.2% and 98.9% | OVCAR-5 ovarian 93.7% and 106% | OVCAR-4 ovarian 88.3% | SK-OV-3 ovarian 101% and 96.4% | IGROV1 ovarian 92.7% and 82.4% | OVCAR-3 ovarian 93.6% and 98% | HS 578T breast 111% | NCI/ADR-RES ovarian 99.1% and 105%

CCCCCCCC/C=C\CCCCCCCCOc1ccccc1CC(=O)NCC[N+]1(C)CCOCC1
inactive: SK-MEL-2 melanoma 90.3% | EKVX NSCLC 92.1% | SN12C renal 60.5% | UO-31 renal 96.2% | ACHN renal 85.5% | CAKI-1 renal 71.6% | A498 renal 95.2% | CCRF-CEM leukemia 67.5% | MOLT-4 leukemia 83.7% | SR leukemia 30% | RPMI-8226 leukemia 77.7% | OVCAR-8 ovarian 78.1% | OVCAR-5 ovarian 42.7% | OVCAR-4 ovarian 102% | SK-OV-3 ovarian 75.3% | IGROV1 ovarian 25.2% | OVCAR-3 ovarian 101% | HS 578T breast 92.9% | NCI/ADR-RES ovarian 97.9%
active: TK-10 renal 8.83%

Cn1cc(C2=C(c3cccc4ccccc34)C(=O)NC2=O)c2cc(Br)ccc21
inactive: SK-MEL-2 melanoma 111% | EKVX NSCLC 88.5% | SN12C renal 95.2% | UO-31 renal 80.8% | TK-10 renal 101% | ACHN renal 80.6% | CAKI-1 renal 69.2% | A498 renal 69.8% | CCRF-CEM leukemia 84% | MOLT-4 leukemia 77.1% | SR leukemia 60.8% | RPMI-8226 leukemia 121% | OVCAR-8 ovarian 95.9% | OVCAR-5 ovarian 126% | OVCAR-4 ovarian 124% | SK-OV-3 ovarian 90.3% | IGROV1 ovarian 94.9% | OVCAR-3 ovarian 104% | HS 578T breast 82% | NCI/ADR-RES ovarian 92.2%

Nc1ncnc2c1C(c1ccc([N+](=O)[O-])cc1)c1sc3c(F)cccc3c1O2 (stereo not given)
inactive: SK-MEL-2 melanoma 107% | EKVX NSCLC 98.4% | SN12C renal 97.1% | UO-31 renal 68.4% | TK-10 renal 129% | ACHN renal 89.8% | CAKI-1 renal 74.9% | A498 renal 97.8% | CCRF-CEM leukemia 94.3% | MOLT-4 leukemia 93.4% | SR leukemia 94.3% | RPMI-8226 leukemia 103% | OVCAR-8 ovarian 102% | OVCAR-5 ovarian 85.9% | OVCAR-4 ovarian 99.8% | SK-OV-3 ovarian 109% | IGROV1 ovarian 85.6% | OVCAR-3 ovarian 110% | HS 578T breast 89.2% | NCI/ADR-RES ovarian 101%

O=S(=O)(Nc1ccc(F)cc1)c1ccc(-c2cnc(C3CC3)o2)cc1
active: NCI/ADR-RES ovarian -0.888%
inactive: SK-MEL-2 melanoma 12.8% | EKVX NSCLC 44.4% | SN12C renal 35.5% | UO-31 renal 36.3% | TK-10 renal 32.4% | ACHN renal 32% | CAKI-1 renal 36.3% | A498 renal 14.1% | CCRF-CEM leukemia 10.5% | MOLT-4 leukemia 12.7% | SR leukemia 11.6% | RPMI-8226 leukemia 17.2% | OVCAR-8 ovarian 30.4% | OVCAR-5 ovarian 59.1% | OVCAR-4 ovarian 69.9% | SK-OV-3 ovarian 39.7% | IGROV1 ovarian 37.9% | OVCAR-3 ovarian 10.2% | HS 578T breast 14.1%

O=C(N=Nc1c(O)[nH]c2ccccc12)Nc1ccccc1Cl
inactive: SK-MEL-2 melanoma 102% | EKVX NSCLC 86.6% | SN12C renal 86.4% | UO-31 renal 68.1% | TK-10 renal 107% | ACHN renal 99% | CAKI-1 renal 80.5% | A498 renal 96.5% | CCRF-CEM leukemia 91.9% | MOLT-4 leukemia 93.3% | SR leukemia 77.1% | RPMI-8226 leukemia 84.8% | OVCAR-8 ovarian 97.5% | OVCAR-5 ovarian 93.6% | OVCAR-4 ovarian 71% | SK-OV-3 ovarian 94.4% | IGROV1 ovarian 65.3% | OVCAR-3 ovarian 101% | HS 578T breast 89.4% | NCI/ADR-RES ovarian 93%

COc1ccc(/C=C(\C#N)c2cc3ccccc3[nH]2)cc1
active: NCI/ADR-RES ovarian -6.87%
inactive: SK-MEL-2 melanoma 26.2% | EKVX NSCLC 45.3% | SN12C renal 42.2% | UO-31 renal 46.9% | TK-10 renal 53.6% | ACHN renal 56.5% | CAKI-1 renal 33.9% | A498 renal 32.1% | CCRF-CEM leukemia 13.5% | MOLT-4 leukemia 24.4% | SR leukemia 11.4% | RPMI-8226 leukemia 14.9% | OVCAR-8 ovarian 32% | OVCAR-5 ovarian 42.5% | OVCAR-4 ovarian 62.4% | SK-OV-3 ovarian 47.7% | IGROV1 ovarian 45.7% | OVCAR-3 ovarian 14.1% | HS 578T breast 22.9%

CN1CCN(c2ccc(Nc3ncc(C(N)=O)c(NCCCNC(=O)C4CCC4)n3)cc2)CC1
inactive: SK-MEL-2 melanoma 71.3% | EKVX NSCLC 99.2% | SN12C renal 36.3% | UO-31 renal 40.1% | TK-10 renal 39.8% | ACHN renal 61.8% | CAKI-1 renal 35.1% | A498 renal 137% | CCRF-CEM leukemia 14.2% | MOLT-4 leukemia 18% | SR leukemia 30.1% | RPMI-8226 leukemia 101% | OVCAR-8 ovarian 71.6% | OVCAR-5 ovarian 116% | OVCAR-4 ovarian 73.1% | SK-OV-3 ovarian 37.8% | IGROV1 ovarian 85.7% | OVCAR-3 ovarian 13.3% | HS 578T breast 67.2% | NCI/ADR-RES ovarian 105%

CCCCCC#CC1OC23CCCCC2C(C#N)(C(=N)O3)C1(C#N)C#N (stereo not given)
inactive: SK-MEL-2 melanoma 93% | EKVX NSCLC 97.1% | SN12C renal 93% | UO-31 renal 97.1% | TK-10 renal 108% | ACHN renal 102% | CAKI-1 renal 101% | A498 renal 93.6% | CCRF-CEM leukemia 88.4% | MOLT-4 leukemia 99.9% | SR leukemia 87% | RPMI-8226 leukemia 93.3% | OVCAR-8 ovarian 85.8% | OVCAR-5 ovarian 102% | OVCAR-4 ovarian 108% | SK-OV-3 ovarian 111% | IGROV1 ovarian 99.4% | OVCAR-3 ovarian 117% | HS 578T breast 94.1% | NCI/ADR-RES ovarian 102%

O=C1c2cc3c(cc2-c2c1c1ccc(Cl)cc1c(=O)n2CCCn1ccnc1)OCO3
active: UO-31 renal -7.59% | ACHN renal -19% | CAKI-1 renal 9.62% | A498 renal -12.9% | CCRF-CEM leukemia 3.44% | MOLT-4 leukemia -28.2% | SR leukemia -19.4% | RPMI-8226 leukemia -23.6% | OVCAR-5 ovarian 3.22% | SK-OV-3 ovarian 8.75% | OVCAR-3 ovarian -5.45% | NCI/ADR-RES ovarian -26.4%
inactive: SK-MEL-2 melanoma 31.1% | EKVX NSCLC 42.4% | SN12C renal 12.6% | TK-10 renal 46.3% | OVCAR-8 ovarian 11.4% | OVCAR-4 ovarian 13.7% | IGROV1 ovarian 28.3% | HS 578T breast 46.3%
